# Experiments:
# Assay type in all cases: functional
# Plasmodium falciparum [1] = experiment: GSK_TCMDC: Inhibition of Plasmodium falciparum 3D7 in whole red blood cells, using parasite LDH activity as an index of growth. Test compounds present at 2uM
# Plasmodium falciparum [2] = experiment: GSK_TCMDC: Inhibition of Plasmodium falciparum Dd2 in whole red blood cells, using parasite LDH activity as an index of growth. Test compounds present at 2uM
# HepG2 = experiment: GSK_TCMDC: Percent inhibition of human HepG2 cell line. Test compounds present at 10uM.
Structure (SMILES),Inhibition (Plasmodium falciparum [1]) [%],Inhibition (Plasmodium falciparum [2]) [%],Inhibition (HepG2) [%]
CNC(=O)c1cnc(Nc2ccc(N3CCN(C)CC3)cc2)nc1Nc1ccccc1OC.O=C(O)C(F)(F)F,100,84,8
O=C(NCCNc1ccnc(NCc2ccc(F)cc2)n1)c1cc2ccccc2s1,99,17,6
CCCCN(CCCC)Cc1cc(Nc2ccnc3cc(Cl)ccc23)ccc1O.Cl,100,87,67
Cc1cccc(CN2CCC(CNC(=O)c3cc4c(-c5ccccc5F)nn(C)c4s3)CC2)c1,85,15,18
O=C(Nc1ccc(OC2CCN(Cc3ccc(F)cc3)C2)c(Cl)c1)c1ccoc1.O=C(O)C(F)(F)F (stereo unspecified),90,90,13
CN1CCN(c2cc3c(cc2Cl)CCN3C(=O)Cc2ccc(NC(=O)Nc3cccc4ccccc34)cc2)CC1,92,18,12
CN1CCN(CCCN(Cc2csc(-c3ccc(CNCc4ccccc4)cc3)n2)S(=O)(=O)c2ccccc2Cl)CC1.O=C(O)C(F)(F)F,93,81,13
CN1CCCC(CN2CCN(Cc3ccc(-c4ccc(-c5nc6cc(F)ccc6[nH]5)cc4)cc3)CC2)C1.O=C(O)C(F)(F)F (stereo unspecified),100,98,90
COCCOc1nc(N)nc2ncc(Cc3cc(OC)ccc3OC)c(C)c12,96,0,61
Cc1cc(=NN=Cc2cccc(F)c2)c2cc(F)ccc2[nH]1,100,99,7
Cl.O=[N+]([O-])c1ccc(C(O)CNCCc2ccccc2)cc1OCc1ccccc1 (stereo unspecified),94,67,0
COc1ccccc1CCCN1C(=O)C(c2ccccc2)(c2ccccc2)N=C1N.O=C(O)C(F)(F)F,99,99,49
O=C(Nc1ccc2c(c1)CCC2)N[C@H]1CCN(Cc2ccc(OCCCN3CCCCC3)cc2)C1,96,0,9
CCOc1ccc(OCC(=O)Nc2nc(-c3ccc(OC)cc3)c(C)s2)cc1,99,98,0
Cl.O=c1cc(NCCCNCc2cc3c(Cl)cccc3s2)[nH]c2ccccc12,100,57,6
COc1cc(NC(=O)C(c2ccc(Cl)cc2)C(C)C)cc(OC)c1OC (stereo unspecified),100,100,10
COc1ccc(C2CCN(CCN3CCC(NC(=O)c4ccc(-c5cccc(C(F)(F)F)c5C(F)(F)F)cc4)CC3)CC2)c(OC)c1,100,61,35
O=C(Nc1ccc(Cl)cc1)N[C@H]1CCN(Cc2ccc(OCCCN3CCCCC3)cc2)C1,100,0,29
Cc1ccc(-c2nc(N3CCN(C(=O)c4ccco4)CC3)c3ccccc3n2)cc1,90,75,0
CCCCCn1c(Sc2ccc(C#N)c([N+](=O)[O-])c2)nnc1-c1ccccc1,93,15,22
O=C(Nc1ccc(S(=O)(=O)N2CCCCCC2)cc1)c1cc(-c2ccccc2O)n[nH]1,100,76,16

Structure (SMILES),Inhibition (Plasmodium falciparum [1]) [%],Inhibition (Plasmodium falciparum [2]) [%],Inhibition (HepG2) [%]
Cc1cccc(-c2nc(Nc3ccncc3)c3cc(N(C)C)ccc3n2)n1,98,63,5
Nc1ncc(Cc2ccc3c(ccc4ccccc43)c2)c(N)n1,97,3,9
Cc1cccc2nc(-c3cccc(-c4ccc(NC(=O)c5ccc(=O)[nH]n5)cc4)c3)[nH]c12,100,27,18
O=C(/C=C/c1ccc(Cl)cc1)NCCCCCN1CCCN(C(=O)Nc2cccc(Cl)c2)CC1,85,10,19
COc1ccccc1C(=O)N1CCN(Cc2cccs2)CC1,96,1,87
O=C(NCc1ccccc1F)c1ccc(N2CCC(NCc3cccc(-n4cccn4)c3)CC2)cc1,89,3,9
c1ccc2sc(-c3csc(Nc4ccncc4)n3)nc2c1,86,–,0
COc1ccc(-c2c(-c3ccc(OCc4ccccc4)cc3O)n[nH]c2C(F)(F)F)cc1,93,57,49
COc1ccc2ncc(F)c(CCN3CC(O)C(CNCc4ccc5ccccc5c4)C3)c2n1.Cl (stereo unspecified),100,78,57
Cc1ccc(CN2CCC(Oc3cccc(NC(=O)c4ccc(C(F)(F)F)cc4)c3)CC2)cc1.O=C(O)C(F)(F)F,92,15,37
COc1ccc(Cc2c(C)nc3nc(N)nc(N)c3c2C)cc1OC.Cl,93,0,66
Br.Oc1ccc(CCNCCCCCNCCCc2ccc(Cl)cc2)cc1O,91,–,22
CCCCCN1CCCN(Cc2cccc(NC(=O)c3ccc4ccccc4c3)c2)CC1.O=C(O)C(F)(F)F,86,16,27
COc1ccc(C2CCN(CCCNC(=O)c3ccc(NC(=O)c4ccc(Cl)cc4)cc3)CC2)c(OC)c1,99,58,26
COc1ccc(NC(=O)c2cccc(Br)c2)cc1N1CCN(CCCCCCCN2CCN(c3cc(NC(=O)c4cccc(Br)c4)ccc3OC)CC2)CC1.Cl,99,93,97
O=C(Nc1cccc(C(F)(F)F)c1)NC1CCN(c2ccnc3cc(Cl)ccc23)C1.O=C(O)C(F)(F)F (stereo unspecified),100,89,18
O=C(O)C(F)(F)F.OCC1CCN(Cc2ccc(-c3cccc(-c4nc5ccccc5[nH]4)c3)cc2)CC1,100,6,21
COc1ccc(NC(=O)c2ccc3[nH]c(-c4ccc(Cl)cc4)cc3c2)cc1OCCN(C)C,100,78,32
CCC(CC)C(CC(=O)NC(C)(C)CCc1ccccc1OC)Nc1ccc(C#N)c2ccccc12 (stereo unspecified),93,91,9
CC(C)C(=O)NC(Nc1ccc([N+](=O)[O-])cc1)C(Cl)(Cl)Cl (stereo unspecified),97,84,7
CC(C)(C)c1cc(Cl)cc(C(=O)Nc2cc([N+](=O)[O-])ccc2Cl)c1O,91,–,79

Structure (SMILES),Inhibition (Plasmodium falciparum [1]) [%],Inhibition (Plasmodium falciparum [2]) [%],Inhibition (HepG2) [%]
CCC(C)c1ccc(NC(=O)C(C)c2ccc([N+](=O)[O-])cc2)cc1 (stereo unspecified),100,100,14
COc1ccc2nc(N(CCCn3ccnc3)C(=O)C=Cc3cccs3)sc2c1.Cl,92,26,8
CCC1(C)N=C(N)N=C(N)N1c1ccc(Cl)cc1.Cl (stereo unspecified),95,0,7
COc1ccc(CCNc2nc(NCc3ccccc3)c3cc(OC)c(OC)cc3n2)cc1OC,100,91,46
COC(=O)c1cccc(CNCc2cccc(-c3cccc(-c4nc5ccccc5[nH]4)c3)c2)c1.O=C(O)C(F)(F)F,95,58,3
O=C1COc2ccccc2N1C/C=C(\CN1CCC(c2ccccc2)CC1)c1cc(Cl)cc(Cl)c1,91,72,14
COc1ccc(-c2ccc(NC(=O)c3ccc(C#N)cc3)c(F)c2)cc1CN(C)CCN(C)C.O=C(O)C(F)(F)F,88,0,24
CN(C)Cc1c(O)ccc2oc(Cc3ccccc3)cc12.Cl,99,94,0
NC(=O)c1sc(-n2cnc3ccc(C(=O)NCCN4CCOCC4)cc32)cc1OCc1ccccc1C(F)(F)F.O=CO,81,–,0
O=C(O)C(F)(F)F.Oc1ccc(CNCC2CCN(CC3CCCCC3)CC2)cc1,82,–,9
O=C(Nc1ccc(C(F)(F)F)cc1)c1cc(Cl)cc2nc(C(F)(F)F)[nH]c12,100,–,86
CC(Sc1nnc(-c2ccccc2Br)[nH]1)C(=O)Nc1ccc(F)cc1 (stereo unspecified),90,–,0
CN1CCC(N2CCN(C(=O)c3cccc(-c4cccc(-c5nc6ccccc6[nH]5)c4)c3)CC2)CC1,100,–,10
Cc1ccc(-n2c(C)cc(C(=O)CN3C(=O)NC(Cc4ccccc4)C3=O)c2C)cc1 (stereo unspecified),82,–,0
COc1ccc(NC(=O)c2ccc(-c3cccc(OCc4ccccc4)c3)cc2)cc1N1CCN(C)CC1,85,–,29
O=CO.c1ccc2c3c([nH]c2c1)C(c1ccc2c(c1)CCO2)N(c1ncnc(N2CCN(CCCN4CCOCC4)CC2)n1)CC3 (stereo unspecified),80,–,37
CC(C)CN1C(=O)C(c2ccc(F)c(F)c2)=C(O)C1c1ccccc1 (stereo unspecified),94,–,0
CNC(=O)c1ccc(/C=C/C(=O)N2CCc3ccc(-c4ccccc4)cc3C2c2cccc(C(F)(F)F)c2)cc1 (stereo unspecified),91,–,9
COc1cc2ncnc(Nc3ccc(OC(F)(F)c4ccccc4)cc3)c2cc1OC.Cl,91,–,14
C[C@H]1CN(Cc2ccc(-c3cccc(CNC(=O)c4cccc(C(=O)c5ccc(Cl)c(Cl)c5)c4)c3)s2)CCN1.O=C(O)C(F)(F)F,99,–,3
